Results published in PubChem BioAssay (NCI).
Several values for one entry are separate records, joined by “and”; a condition that tells them apart may be missing. Identical values can stand only once. About 83,000 compounds went through this panel and 20% of them were active in at least one assay; those are over-represented in the sample as a whole.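 How to read the values: 0–100, growth inhibition (40 = 60% inhibited); 0, no net growth; -100 to 0, cell death (-40 = 40% of starting cells died; -100 = all dead).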 Activity calls are given as the source filed them. Rule for the calls: active = growth percent below 10; inactive = the rest.

Experiments:
Assay in all cases: NCI-60 one-dose screen, 48 h (100 = growth as untreated, 0 = no growth, -100 = all killed)
Details in all cases: 10 µM unless noted
[1] = test system: DU-145 prostate
[2] = test system: K-562 leukemia
[3] = test system: MALME-3M melanoma
[4] = test system: MDA-MB-231 breast
[5] = test system: RXF 393 renal
[6] = test system: SF-268 CNS
[7] = test system: SF-295 CNS
[8] = test system: SF-539 CNS
[9] = test system: UACC-257 melanoma
[10] = test system: M14 melanoma

SMILES | growth [1] | growth [2] | growth [3] | growth [4] | growth [5] | growth [6] | growth [7] | growth [8] | growth [9] | growth [10]
N#CC1C(=O)c2ccccc2C1c1ccccc1 (stereo not given) | 109% (inactive) and 104% (inactive) | 120% (inactive) and 101% (inactive) | 96% (inactive) and 106% (inactive) | 104% (inactive) and 120% (inactive) | 94.7% (inactive) and 124% (inactive) | 104% (inactive) and 101% (inactive) | 96% (inactive) and 109% (inactive) | 110% (inactive) and 107% (inactive) | 113% (inactive) and 99.1% (inactive) | 104% (inactive) and 105% (inactive)
C#Cc1cc(C(=O)Nc2ccc(CN3CCN(C)CC3)c(C(F)(F)F)c2)ccc1C | 85.8% (inactive) | 7.97% (active) | 23.6% (inactive) | 59.2% (inactive) | 76.3% (inactive) | 82.5% (inactive) | 77% (inactive) | 44% (inactive) | -32.9% (active) | -70.4% (active)
Clc1cccc(Nc2ncnc3ccc(-c4cncc(-n5cnnn5)c4)cc23)c1 | 43.5% (inactive) | 71.5% (inactive) | 88.2% (inactive) | 67.3% (inactive) | 48.4% (inactive) | 70.6% (inactive) | 76.9% (inactive) | 87.3% (inactive) | 92.9% (inactive) | 53.2% (inactive)
[2H]C([2H])([2H])Oc1cc(F)ccc1/C=C/C(=O)/C=C(/C=C/c1ccc(F)cc1OC([2H])([2H])[2H])OB(F)F | 30.5% (inactive) | 18% (inactive) | 33.1% (inactive) | 53% (inactive) | 1.06% (active) | 56.7% (inactive) | 59.5% (inactive) | 93.2% (inactive) | 48.9% (inactive) | 8.14% (active)
COc1cc(/C=C/C(=O)c2ccc(NC(=O)CSc3nnc(-c4cc(-c5ccccc5)nc5ccccc45)n3-c3ccccc3)cc2)cc(OC)c1OC | 83.7% (inactive) | 49.7% (inactive) | 94.6% (inactive) | 64.2% (inactive) | 94.1% (inactive) | 90.8% (inactive) | 96.6% (inactive) | 88.3% (inactive) | 109% (inactive) | 94.5% (inactive)
COC(=O)[C@H]1Cc2c([nH]c3ccccc23)[C@@H](c2cccs2)N1 | 106% (inactive) | 104% (inactive) | 97.6% (inactive) | 95.1% (inactive) | 107% (inactive) | 98.9% (inactive) | 100% (inactive) | 93.1% (inactive) | 105% (inactive) | 107% (inactive)
Cc1nc2cccc(NCCCCC(=O)NO)c2c(=O)n1-c1ccccc1 | 58.1% (inactive) | 40.9% (inactive) | 23.4% (inactive) | 77.1% (inactive) | 49.2% (inactive) | 74.6% (inactive) | 82.9% (inactive) | 49.9% (inactive) | 42.7% (inactive) | 50.4% (inactive)
COc1ccc(-c2cc(=O)c3c(O)cc(O)cc3o2)cc1 | 103% (inactive) and 97.8% (inactive) | 91.5% (inactive) | 113% (inactive) and 110% (inactive) | 113% (inactive) and 91.4% (inactive) | 121% (inactive) and 116% (inactive) | 98.5% (inactive) and 99.4% (inactive) | 101% (inactive) and 104% (inactive) | 94.5% (inactive) and 105% (inactive) | 127% (inactive) and 126% (inactive) | 118% (inactive) and 122% (inactive)
COc1ccccc1/C=C/C(=O)/C=C/c1ccccc1OC | -11.9% (active) and -11.3% (active) | 10.9% (inactive) | -33.8% (active) and 2.49% (active) | 17.5% (inactive) and 8.92% (active) | -87.5% (active) and -89.7% (active) | 8.73% (active) and 21.3% (inactive) | 10.4% (inactive) and -31% (active) | 3.38% (active) and -29.1% (active) | -29.2% (active) and 6.89% (active) | 8.11% (active) and -49.7% (active)
Nc1nc(N)c2c(n1)NC(c1ccc(Cl)cc1)CC(c1cccc(Nc3ccncc3)c1)=N2 (stereo not given) | 70% (inactive) | 27% (inactive) | 57% (inactive) | 49.8% (inactive) | 49.2% (inactive) | 61.7% (inactive) | 64.5% (inactive) | 63.5% (inactive) | 52.3% (inactive) | 35.4% (inactive)
Nc1ncc(-c2ccc3ncnc(N4CCc5ccc(Cl)cc54)c3c2)cc1C(F)(F)F | 17.6% (inactive) | 30.5% (inactive) | -0.57% (active) | 21.8% (inactive) | -38.8% (active) | 22.4% (inactive) | 19.3% (inactive) | 2.93% (active) | 29.3% (inactive) | 26.7% (inactive)
CN1CCN(c2ccc(Nc3ncc(C(N)=O)c(NCCCNC(=O)C4CCC4)n3)cc2)CC1 | 67.6% (inactive) | 41.7% (inactive) | 76.6% (inactive) | 11.6% (inactive) | 20.4% (inactive) | 80.6% (inactive) | 81.3% (inactive) | 11.1% (inactive) | 119% (inactive) | 80% (inactive)
COc1ccc(-c2c[nH]c(C(=O)O)c2-c2cc(OC)c(OC)c(OC)c2)cc1 | 49% (inactive) | 11.7% (inactive) | 33.7% (inactive) | 57.7% (inactive) | -3.91% (active) | 64.9% (inactive) | 23.6% (inactive) | 2.29% (active) | 78.8% (inactive) | 45.7% (inactive)
Cc1ccc(Cc2cnc(NC(=O)c3cc(C)oc3C)s2)cc1 | 75.6% (inactive) | 29.5% (inactive) | 85.2% (inactive) | 79.6% (inactive) | 58.7% (inactive) | 67.8% (inactive) | 66.6% (inactive) | 76.8% (inactive) | 94.2% (inactive) | 70.8% (inactive)
CCC(=O)Oc1cc(Cl)c(Cl)cc1Cl | 103% (inactive) | 101% (inactive) | 108% (inactive) | 114% (inactive) | 113% (inactive) | 97.9% (inactive) | 96% (inactive) | 97.1% (inactive) | 95.8% (inactive) | 99.5% (inactive)
Cc1nnc(NS(=O)(=O)c2ccc(N=Nc3ccc(N)nc3N)cc2)s1 | 118% (inactive) and 105% (inactive) | 105% (inactive) | 110% (inactive) | 95.7% (inactive) and 112% (inactive) | 134% (inactive) and 136% (inactive) | 115% (inactive) and 106% (inactive) | 127% (inactive) and 102% (inactive) | 110% (inactive) and 103% (inactive) | 105% (inactive) and 117% (inactive) | 101% (inactive) and 108% (inactive)
COCCOc1cc2ncnc(N3CCN(S(=O)(=O)c4ccccc4Cl)CC3)c2cc1OCCOC | 91.2% (inactive) | 41.3% (inactive) | 67.9% (inactive) | 74.8% (inactive) | 83.9% (inactive) | 86.2% (inactive) | 82.7% (inactive) | 88.8% (inactive) | 83.5% (inactive) | 71.9% (inactive)
O=C(Nc1ccc2ncsc2c1)c1csc(Nc2ccc3[nH]ncc3c2)n1 | 35.5% (inactive) | 28.1% (inactive) | 57.1% (inactive) | 62.9% (inactive) | 13.9% (inactive) | 55.8% (inactive) | 25.5% (inactive) | 22.9% (inactive) | 63.8% (inactive) | 25.2% (inactive)
O=C(CCl)N(O)c1ccc(/C=C/c2ccccc2)cc1 | 90.3% (inactive) and 86.6% (inactive) | 64% (inactive) and 46.1% (inactive) | 95.3% (inactive) and 84.2% (inactive) | 82.1% (inactive) and 66.5% (inactive) | 99.9% (inactive) and 71.3% (inactive) | 84.7% (inactive) and 72.8% (inactive) | 95.5% (inactive) and 80.9% (inactive) | 94.3% (inactive) and 93.4% (inactive) | 103% (inactive) | 75% (inactive) and 71.8% (inactive)
Cn1cc2c(=O)nc3c(-c4nc5ccccc5[nH]4)n[nH]n3c2n1 | 71.8% (inactive) | 61.1% (inactive) | 74.1% (inactive) | 100% (inactive) | 78.1% (inactive) | 74.2% (inactive) | 106% (inactive) | 97% (inactive) | 72.9% (inactive) | 75.8% (inactive)
O=C(Nc1ccc2ccccc2c1)c1cc2ccccc2cc1O | 13.3% (inactive) | 71.1% (inactive) | 58.5% (inactive) | 104% (inactive) | 115% (inactive) | 7.54% (active) | 128% (inactive) | 105% (inactive) | 85.6% (inactive) | 99% (inactive)
Cc1nc(Nc2ncc(C(=O)Nc3c(C)cccc3Cl)s2)cc(N2CCN(CCO)CC2)n1 | 10.2% (inactive) and 12.5% (inactive) | 7.66% (active) | 51.4% (inactive) and 31.2% (inactive) | 11.2% (inactive) and 8.95% (active) | -18.9% (active) and -46.2% (active) | 28.4% (inactive) and 30.3% (inactive) | 57.4% (inactive) and 37.3% (inactive) | 18.8% (inactive) and -9.03% (active) | 79.1% (inactive) and 48.4% (inactive) | 42.4% (inactive) and 17.5% (inactive)
Cc1n(Cc2ccc3ccccc3c2)c(Cl)c(Cl)[n+]1Cc1ccc2ccccc2c1 | 48.3% (inactive) | 9.4% (active) | -0.456% (active) | 10.6% (inactive) | 43.3% (inactive) | 34.9% (inactive) | 67.8% (inactive) | 54.4% (inactive) | -13.6% (active) | 10.9% (inactive)
